# According to article PMC7862700, “An all-to-all approach to the identification of sequence-specific readers for epigenetic DNA modifications on cytosine”:
# Experiments:
# Assay in all cases: DAPPL (digital affinity profiling via proximity ligation, sequencing); 10 mM Tris-HCl pH 7.5, 50 mM NaCl, 1 mM DTT, 4% glycerol, room temperature, 30 min; GST-TFs on glutathione beads, 16-mer random dsDNA library, 0.1% formaldehyde crosslink after washing; high values mean tight binding
# FLI1 = target: T1, FLI1 (Homo sapiens, UniProt Q01543 1-452); settings: protein: recombinant; tags: N-terminal GST; dsDNA, one strand shown
# T1 sequence: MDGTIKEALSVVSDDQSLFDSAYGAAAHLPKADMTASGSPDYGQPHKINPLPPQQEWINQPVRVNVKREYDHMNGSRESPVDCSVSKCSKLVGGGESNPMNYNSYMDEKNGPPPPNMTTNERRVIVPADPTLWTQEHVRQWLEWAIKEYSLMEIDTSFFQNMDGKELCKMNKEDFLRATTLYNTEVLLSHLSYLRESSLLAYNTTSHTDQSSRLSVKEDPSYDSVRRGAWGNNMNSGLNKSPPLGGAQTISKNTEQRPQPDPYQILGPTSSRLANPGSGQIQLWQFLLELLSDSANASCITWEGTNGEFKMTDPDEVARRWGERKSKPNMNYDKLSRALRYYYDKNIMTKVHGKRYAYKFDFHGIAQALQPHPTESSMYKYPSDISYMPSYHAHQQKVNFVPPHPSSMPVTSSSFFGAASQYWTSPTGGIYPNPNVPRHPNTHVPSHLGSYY
# Method in brief: (§1)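 GST fusions of human transcription factors were expressed in yeast and captured with glutathione beads. Once given DNA barcodes and pooled alongside a tag-only sample, they were incubated for 30 min at room temperature with 200 nmole of a random double-stranded 16-mer DNA library in Tris/NaCl/DTT/glycerol buffer, then washed, crosslinked (0.1% formaldehyde), proximity-ligated, PCR-amplified and sequenced on an Illumina NextSeq500. The binding signal of each hexamer is its read frequency for a factor divided by its frequency for the tag-only sample.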
# ELK1 = target: T2, ELK1 (Homo sapiens, UniProt P19419 1-428); settings: protein: recombinant; tags: N-terminal GST; dsDNA, one strand shown
# T2 sequence: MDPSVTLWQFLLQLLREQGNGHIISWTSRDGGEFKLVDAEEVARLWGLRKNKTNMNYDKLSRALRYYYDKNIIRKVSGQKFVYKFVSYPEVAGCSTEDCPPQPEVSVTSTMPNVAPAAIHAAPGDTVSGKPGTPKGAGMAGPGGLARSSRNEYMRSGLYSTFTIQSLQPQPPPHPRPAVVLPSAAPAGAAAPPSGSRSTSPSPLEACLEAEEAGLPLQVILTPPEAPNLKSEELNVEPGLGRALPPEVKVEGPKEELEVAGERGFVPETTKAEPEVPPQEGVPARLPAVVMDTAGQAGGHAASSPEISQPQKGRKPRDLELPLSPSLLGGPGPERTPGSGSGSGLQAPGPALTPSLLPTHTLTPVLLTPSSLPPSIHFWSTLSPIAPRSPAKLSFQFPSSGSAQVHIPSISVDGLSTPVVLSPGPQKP
# Method in brief: as §1
# GABPA = target: T3, GABPA (Homo sapiens, UniProt Q06546 1-454); settings: protein: recombinant; tags: N-terminal GST; dsDNA, one strand shown
# T3 sequence: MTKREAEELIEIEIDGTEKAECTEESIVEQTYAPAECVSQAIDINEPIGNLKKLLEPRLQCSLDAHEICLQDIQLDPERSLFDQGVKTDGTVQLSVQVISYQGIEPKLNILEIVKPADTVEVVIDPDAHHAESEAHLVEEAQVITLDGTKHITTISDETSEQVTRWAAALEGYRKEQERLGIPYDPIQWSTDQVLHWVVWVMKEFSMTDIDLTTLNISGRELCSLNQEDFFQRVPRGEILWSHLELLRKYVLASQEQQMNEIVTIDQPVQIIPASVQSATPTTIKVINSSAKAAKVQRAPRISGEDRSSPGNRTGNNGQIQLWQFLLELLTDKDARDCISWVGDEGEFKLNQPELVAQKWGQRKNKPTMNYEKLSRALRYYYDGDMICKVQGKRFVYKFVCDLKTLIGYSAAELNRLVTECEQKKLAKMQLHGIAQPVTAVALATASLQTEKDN
# Method in brief: as §1
# ERG = target: T4, ERG (Homo sapiens, UniProt P11308 1-479); settings: protein: recombinant; tags: N-terminal GST; dsDNA, one strand shown
# T4 sequence: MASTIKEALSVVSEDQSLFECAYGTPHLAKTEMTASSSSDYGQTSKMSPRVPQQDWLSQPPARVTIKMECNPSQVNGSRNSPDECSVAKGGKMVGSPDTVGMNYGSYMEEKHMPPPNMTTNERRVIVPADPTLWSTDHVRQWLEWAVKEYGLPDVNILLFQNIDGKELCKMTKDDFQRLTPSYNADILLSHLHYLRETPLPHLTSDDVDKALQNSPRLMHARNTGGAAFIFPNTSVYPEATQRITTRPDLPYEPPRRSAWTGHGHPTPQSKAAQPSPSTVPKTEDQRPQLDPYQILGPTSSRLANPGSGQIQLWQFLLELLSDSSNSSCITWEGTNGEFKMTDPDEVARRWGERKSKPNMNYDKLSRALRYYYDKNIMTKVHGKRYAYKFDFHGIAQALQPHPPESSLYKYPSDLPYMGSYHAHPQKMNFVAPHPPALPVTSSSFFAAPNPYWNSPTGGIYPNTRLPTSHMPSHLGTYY
# Method in brief: as §1
# ELF1 = ELF1 (Homo sapiens, UniProt P32519 1-619); settings: protein: recombinant; tags: N-terminal GST; dsDNA, one strand shown
# Method in brief: as §1
# EHF = target: T5, EHF (Homo sapiens, UniProt Q9NZC4 1-300); settings: protein: recombinant; tags: N-terminal GST; dsDNA, one strand shown
# T5 sequence: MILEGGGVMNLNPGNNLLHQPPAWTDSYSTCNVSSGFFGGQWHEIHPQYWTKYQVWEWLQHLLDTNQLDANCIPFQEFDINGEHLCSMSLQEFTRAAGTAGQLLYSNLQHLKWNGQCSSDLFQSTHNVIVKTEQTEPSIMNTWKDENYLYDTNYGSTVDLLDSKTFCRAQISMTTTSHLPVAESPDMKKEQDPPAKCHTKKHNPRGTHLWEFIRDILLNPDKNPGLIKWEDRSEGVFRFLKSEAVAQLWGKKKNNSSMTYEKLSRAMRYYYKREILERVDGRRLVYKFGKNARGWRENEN
# Method in brief: as §1
# SPI1 = SPI1 (Homo sapiens, UniProt P17947 1-270); settings: protein: recombinant; tags: N-terminal GST; dsDNA, one strand shown
# Method in brief: as §1
# SPIB = SPIB (Homo sapiens, UniProt Q01892 1-262); settings: protein: recombinant; tags: N-terminal GST; dsDNA, one strand shown
# Method in brief: as §1
# ELK3 = target: T6, ELK3 (Homo sapiens, UniProt P41970 1-407); settings: protein: recombinant; tags: N-terminal GST; dsDNA, one strand shown
# T6 sequence: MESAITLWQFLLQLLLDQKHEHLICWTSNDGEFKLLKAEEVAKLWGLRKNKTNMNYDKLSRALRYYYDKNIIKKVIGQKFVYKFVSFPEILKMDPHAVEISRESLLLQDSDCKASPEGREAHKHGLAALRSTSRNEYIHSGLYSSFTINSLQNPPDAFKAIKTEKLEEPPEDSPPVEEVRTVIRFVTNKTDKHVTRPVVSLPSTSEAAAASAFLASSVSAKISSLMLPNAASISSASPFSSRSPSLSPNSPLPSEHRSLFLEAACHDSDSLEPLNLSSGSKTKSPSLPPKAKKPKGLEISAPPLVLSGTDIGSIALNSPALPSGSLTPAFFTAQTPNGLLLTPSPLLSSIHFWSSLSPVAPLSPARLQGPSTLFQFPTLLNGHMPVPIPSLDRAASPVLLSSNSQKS
# Method in brief: as §1
# FEV = target: T7, FEV (Homo sapiens, UniProt Q99581 1-238); settings: protein: recombinant; tags: N-terminal GST; dsDNA, one strand shown
# T7 sequence: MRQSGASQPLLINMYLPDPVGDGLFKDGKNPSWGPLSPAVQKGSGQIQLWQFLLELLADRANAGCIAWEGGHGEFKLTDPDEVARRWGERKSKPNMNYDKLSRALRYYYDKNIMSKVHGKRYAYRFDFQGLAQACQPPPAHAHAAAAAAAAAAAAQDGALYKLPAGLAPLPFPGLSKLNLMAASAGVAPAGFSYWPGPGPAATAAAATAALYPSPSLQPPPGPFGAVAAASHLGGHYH
# Method in brief: as §1
# ETV5 = ETV5 (Homo sapiens, UniProt P41161 1-510); settings: protein: recombinant; tags: N-terminal GST; dsDNA, one strand shown
# Method in brief: as §1
# HSF1 = HSF1 (Homo sapiens, UniProt Q00613 1-529); settings: protein: recombinant; tags: N-terminal GST; chain copies: 3; dsDNA, one strand shown
# Method in brief: as §1
# SPIC = target: T8, SPIC (Homo sapiens, UniProt Q8N5J4 1-248); settings: protein: recombinant; tags: N-terminal GST; dsDNA, one strand shown
# T8 sequence: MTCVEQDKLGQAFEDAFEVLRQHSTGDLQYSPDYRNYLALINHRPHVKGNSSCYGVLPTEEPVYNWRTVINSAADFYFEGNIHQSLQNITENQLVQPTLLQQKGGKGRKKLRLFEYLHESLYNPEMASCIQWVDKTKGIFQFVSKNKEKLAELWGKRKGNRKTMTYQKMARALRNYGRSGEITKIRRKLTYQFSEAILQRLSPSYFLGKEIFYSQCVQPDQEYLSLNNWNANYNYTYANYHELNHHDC
# Method in brief: as §1
# ELF4 = ELF4 (Homo sapiens, UniProt Q99607 1-663); settings: protein: recombinant; tags: N-terminal GST; dsDNA, one strand shown
# Method in brief: as §1
# ELK4 = target: T9, ELK4 (Homo sapiens, UniProt P28324-2 1-405); settings: protein: recombinant; tags: N-terminal GST; dsDNA, one strand shown
# T9 sequence: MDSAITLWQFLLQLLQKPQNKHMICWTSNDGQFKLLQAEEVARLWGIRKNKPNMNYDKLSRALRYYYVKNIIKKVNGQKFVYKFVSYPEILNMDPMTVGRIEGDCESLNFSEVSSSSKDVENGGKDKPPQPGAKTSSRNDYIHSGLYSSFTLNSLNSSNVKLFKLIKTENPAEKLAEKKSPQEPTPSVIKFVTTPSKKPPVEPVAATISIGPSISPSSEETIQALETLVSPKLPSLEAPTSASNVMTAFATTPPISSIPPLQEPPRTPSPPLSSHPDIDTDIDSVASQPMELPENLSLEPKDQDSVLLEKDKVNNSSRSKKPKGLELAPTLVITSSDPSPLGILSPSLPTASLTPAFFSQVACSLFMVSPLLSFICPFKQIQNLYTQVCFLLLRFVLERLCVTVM
# Method in brief: as §1
# ETV2 = target: T10, ETV2 (Homo sapiens, UniProt O00321 1-342); settings: protein: recombinant; tags: N-terminal GST; dsDNA, one strand shown
# T10 sequence: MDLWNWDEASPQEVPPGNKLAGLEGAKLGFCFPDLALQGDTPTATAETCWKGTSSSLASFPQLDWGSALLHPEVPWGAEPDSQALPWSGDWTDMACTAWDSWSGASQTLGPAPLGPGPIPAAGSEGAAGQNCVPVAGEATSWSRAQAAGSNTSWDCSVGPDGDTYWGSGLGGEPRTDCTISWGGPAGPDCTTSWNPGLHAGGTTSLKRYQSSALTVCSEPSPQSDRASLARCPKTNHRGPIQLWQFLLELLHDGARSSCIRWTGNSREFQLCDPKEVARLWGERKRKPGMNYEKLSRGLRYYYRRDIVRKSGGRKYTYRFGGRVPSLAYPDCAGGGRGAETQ
# Method in brief: as §1
# ELF3 = target: T11, ELF3 (Homo sapiens, UniProt P78545 1-371); settings: protein: recombinant; tags: N-terminal GST; dsDNA, one strand shown
# T11 sequence: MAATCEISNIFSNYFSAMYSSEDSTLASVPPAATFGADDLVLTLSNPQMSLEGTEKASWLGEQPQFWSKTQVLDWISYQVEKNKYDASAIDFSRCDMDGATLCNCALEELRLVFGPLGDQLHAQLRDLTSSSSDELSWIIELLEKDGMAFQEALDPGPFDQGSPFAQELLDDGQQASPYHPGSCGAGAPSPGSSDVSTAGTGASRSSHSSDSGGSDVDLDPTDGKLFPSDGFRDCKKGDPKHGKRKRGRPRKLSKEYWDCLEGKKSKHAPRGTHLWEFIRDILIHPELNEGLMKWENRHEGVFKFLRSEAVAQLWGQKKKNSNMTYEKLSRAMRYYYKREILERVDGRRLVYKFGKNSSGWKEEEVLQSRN
# Method in brief: as §1
# CRX = CRX (Homo sapiens, UniProt O43186 1-299); settings: protein: recombinant; tags: N-terminal GST; dsDNA, one strand shown
# Method in brief: as §1
# ETV1 = ETV1 (Homo sapiens, UniProt P50549 1-477); settings: protein: recombinant; tags: N-terminal GST; dsDNA, one strand shown
# Method in brief: as §1
# Sequence of SPIB (Q01892 whole entry): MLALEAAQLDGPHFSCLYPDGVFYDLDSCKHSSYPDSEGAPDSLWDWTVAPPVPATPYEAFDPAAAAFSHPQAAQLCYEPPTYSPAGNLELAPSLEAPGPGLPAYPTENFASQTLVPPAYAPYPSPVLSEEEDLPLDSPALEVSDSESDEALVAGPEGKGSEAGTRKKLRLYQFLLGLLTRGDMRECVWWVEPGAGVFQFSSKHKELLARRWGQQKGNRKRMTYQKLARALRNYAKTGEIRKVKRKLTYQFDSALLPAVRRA
# Sequence of ELF4 (Q99607 whole entry): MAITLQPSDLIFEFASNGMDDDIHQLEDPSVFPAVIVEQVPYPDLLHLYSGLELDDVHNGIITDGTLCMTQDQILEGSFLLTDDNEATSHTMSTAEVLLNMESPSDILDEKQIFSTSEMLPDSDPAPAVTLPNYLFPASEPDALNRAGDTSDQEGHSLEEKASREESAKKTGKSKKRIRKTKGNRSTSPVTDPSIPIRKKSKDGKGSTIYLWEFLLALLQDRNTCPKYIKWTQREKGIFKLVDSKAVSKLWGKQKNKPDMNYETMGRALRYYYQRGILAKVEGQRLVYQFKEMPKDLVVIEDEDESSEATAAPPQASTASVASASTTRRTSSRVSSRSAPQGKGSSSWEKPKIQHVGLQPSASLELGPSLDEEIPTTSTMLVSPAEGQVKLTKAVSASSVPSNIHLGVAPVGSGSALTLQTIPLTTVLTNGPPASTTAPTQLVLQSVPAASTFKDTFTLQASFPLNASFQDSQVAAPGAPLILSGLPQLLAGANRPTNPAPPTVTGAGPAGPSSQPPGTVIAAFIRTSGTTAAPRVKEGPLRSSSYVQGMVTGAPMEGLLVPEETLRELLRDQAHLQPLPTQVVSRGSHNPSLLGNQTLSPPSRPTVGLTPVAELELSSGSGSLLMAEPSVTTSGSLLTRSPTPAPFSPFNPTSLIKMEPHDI
# Sequence of ETV1 (P50549 whole entry): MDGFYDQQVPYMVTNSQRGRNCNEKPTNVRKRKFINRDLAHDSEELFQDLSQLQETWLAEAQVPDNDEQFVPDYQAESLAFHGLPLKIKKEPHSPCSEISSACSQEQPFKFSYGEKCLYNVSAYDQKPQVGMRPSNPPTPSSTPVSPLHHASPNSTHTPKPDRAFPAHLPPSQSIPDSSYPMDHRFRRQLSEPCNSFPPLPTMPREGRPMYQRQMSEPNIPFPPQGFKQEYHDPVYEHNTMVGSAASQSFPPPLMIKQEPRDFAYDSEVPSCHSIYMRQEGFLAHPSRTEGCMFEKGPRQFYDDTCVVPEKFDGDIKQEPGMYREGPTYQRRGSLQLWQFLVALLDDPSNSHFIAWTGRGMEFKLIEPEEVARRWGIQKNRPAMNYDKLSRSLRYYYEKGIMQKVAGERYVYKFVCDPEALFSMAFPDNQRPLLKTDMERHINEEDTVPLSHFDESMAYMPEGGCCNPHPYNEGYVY
# Sequence of CRX (O43186 whole entry): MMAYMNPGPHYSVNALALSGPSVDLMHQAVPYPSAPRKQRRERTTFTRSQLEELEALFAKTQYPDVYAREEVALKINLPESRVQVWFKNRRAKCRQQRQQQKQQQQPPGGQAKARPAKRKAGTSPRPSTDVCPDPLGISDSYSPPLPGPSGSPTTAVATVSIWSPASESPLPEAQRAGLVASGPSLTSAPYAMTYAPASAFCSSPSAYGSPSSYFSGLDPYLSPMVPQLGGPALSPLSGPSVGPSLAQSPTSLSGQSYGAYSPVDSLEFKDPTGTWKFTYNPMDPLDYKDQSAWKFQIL
# Sequence of ETV5 (P41161 whole entry): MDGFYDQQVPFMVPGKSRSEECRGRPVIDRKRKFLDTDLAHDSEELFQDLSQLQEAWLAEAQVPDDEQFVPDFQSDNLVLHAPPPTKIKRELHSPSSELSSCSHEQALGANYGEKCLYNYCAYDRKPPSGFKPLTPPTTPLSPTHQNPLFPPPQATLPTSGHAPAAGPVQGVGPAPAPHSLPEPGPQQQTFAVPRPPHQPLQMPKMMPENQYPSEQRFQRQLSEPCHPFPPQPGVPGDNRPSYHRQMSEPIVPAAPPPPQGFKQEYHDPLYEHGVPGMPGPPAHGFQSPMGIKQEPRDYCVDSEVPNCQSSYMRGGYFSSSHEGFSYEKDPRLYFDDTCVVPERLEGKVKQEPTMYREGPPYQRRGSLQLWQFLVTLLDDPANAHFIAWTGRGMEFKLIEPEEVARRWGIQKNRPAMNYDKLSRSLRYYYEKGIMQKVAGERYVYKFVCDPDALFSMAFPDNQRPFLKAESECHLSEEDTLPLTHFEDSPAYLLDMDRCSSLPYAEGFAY
# Sequence of ELF1 (P32519 whole entry): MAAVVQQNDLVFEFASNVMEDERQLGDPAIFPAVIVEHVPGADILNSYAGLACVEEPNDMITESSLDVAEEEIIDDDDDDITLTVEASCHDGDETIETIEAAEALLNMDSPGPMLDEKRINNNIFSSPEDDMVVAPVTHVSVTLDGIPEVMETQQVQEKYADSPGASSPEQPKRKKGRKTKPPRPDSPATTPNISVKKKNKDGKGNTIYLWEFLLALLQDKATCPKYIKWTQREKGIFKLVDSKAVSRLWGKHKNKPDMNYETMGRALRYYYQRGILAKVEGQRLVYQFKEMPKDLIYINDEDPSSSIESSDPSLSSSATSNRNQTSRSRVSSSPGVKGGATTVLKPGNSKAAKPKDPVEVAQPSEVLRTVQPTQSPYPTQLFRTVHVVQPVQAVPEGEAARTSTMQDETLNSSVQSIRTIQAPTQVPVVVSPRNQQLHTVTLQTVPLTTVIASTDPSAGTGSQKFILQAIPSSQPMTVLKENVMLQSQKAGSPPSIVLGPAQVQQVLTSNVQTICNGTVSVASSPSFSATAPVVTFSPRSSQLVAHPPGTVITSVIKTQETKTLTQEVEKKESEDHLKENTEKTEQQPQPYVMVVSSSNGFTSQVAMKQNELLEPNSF
# Sequence of HSF1 (Q00613 whole entry): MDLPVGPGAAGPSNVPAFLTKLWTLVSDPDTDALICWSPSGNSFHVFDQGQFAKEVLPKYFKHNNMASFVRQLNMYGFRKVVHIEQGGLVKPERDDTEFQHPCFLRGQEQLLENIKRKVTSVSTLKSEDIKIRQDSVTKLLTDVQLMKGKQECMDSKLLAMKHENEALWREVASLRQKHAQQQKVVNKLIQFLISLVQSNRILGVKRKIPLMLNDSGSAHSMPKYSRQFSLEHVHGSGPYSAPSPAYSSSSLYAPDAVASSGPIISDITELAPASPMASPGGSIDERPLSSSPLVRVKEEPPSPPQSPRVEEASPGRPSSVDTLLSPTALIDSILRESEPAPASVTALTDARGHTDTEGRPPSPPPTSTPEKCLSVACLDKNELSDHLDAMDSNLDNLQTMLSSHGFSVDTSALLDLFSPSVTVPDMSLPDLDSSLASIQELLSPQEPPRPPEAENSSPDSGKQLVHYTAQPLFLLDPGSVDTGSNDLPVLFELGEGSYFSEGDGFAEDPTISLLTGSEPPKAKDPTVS
sequence,measurement,setting,value
TTGCTA,binding signal,FLI1,"1.38 fold enrichment (6-mer frequency, TF over GST control)"
same,binding signal,ELK1,"1.27 fold enrichment (6-mer frequency, TF over GST control)"
same,binding signal,GABPA,"1.27 fold enrichment (6-mer frequency, TF over GST control)"
same,binding signal,ERG,"1.26 fold enrichment (6-mer frequency, TF over GST control)"
same,binding signal,ELF1,"1.3 fold enrichment (6-mer frequency, TF over GST control)"
same,binding signal,EHF,"1.33 fold enrichment (6-mer frequency, TF over GST control)"
same,binding signal,SPI1,"1.31 fold enrichment (6-mer frequency, TF over GST control)"
same,binding signal,SPIB,"1.37 fold enrichment (6-mer frequency, TF over GST control)"
same,binding signal,ELK3,"1.33 fold enrichment (6-mer frequency, TF over GST control)"
same,binding signal,FEV,"1.24 fold enrichment (6-mer frequency, TF over GST control)"
same,binding signal,ETV5,"1.3 fold enrichment (6-mer frequency, TF over GST control)"
same,binding signal,HSF1,"1.48 fold enrichment (6-mer frequency, TF over GST control)"
same,binding signal,SPIC,"1.4 fold enrichment (6-mer frequency, TF over GST control)"
same,binding signal,ELF4,"1.29 fold enrichment (6-mer frequency, TF over GST control)"
same,binding signal,ELK4,"1.46 fold enrichment (6-mer frequency, TF over GST control)"
same,binding signal,ETV2,"1.35 fold enrichment (6-mer frequency, TF over GST control)"
same,binding signal,ELF3,"1.31 fold enrichment (6-mer frequency, TF over GST control)"
same,binding signal,CRX,"1.5 fold enrichment (6-mer frequency, TF over GST control)"
same,binding signal,ETV1,"1.37 fold enrichment (6-mer frequency, TF over GST control)"
